PubChem BioAssay (Tox21)
Inconclusive results are not listed. Active and inactive are the calls of the source. Calls follow the shape of the dose curve; as a rule, active = well fitted activation curve with a large enough effect in the repeat runs; inconclusive = weak or mixed curves; inactive = no such curve, though single readings can be large or run the other way. Positions of bridges follow the written chain, without caps; N, C: chain ends. Non-standard residues stand in square brackets, D forms with d. Residues, ends and D or L forms follow the SMILES beside them. *: point of attachment. X1 = CC[C@@H](C)[C@@H](N)C1=N[C@H](C(=O)*)CS1; d(aIle) = CC[C@H](C)[C@@H](N)C(=O)O; dOrn = NCCC[C@@H](N)C(=O)O

Molecular target: Nuclear receptor subfamily 1 group I member 2 (Rattus norvegicus) (UniProt Q9R1A7)
Test: Rat pregnane X receptor (rPXR) activation by small molecules, qHTS assay (AID 1346983); also: nearly all actives have a fitted effect of over 20% in size
Conditions: rPXR luciferase reporter cells, One-Glo luminescence, 24 h; max activation: active compounds read high
Procedure, shortened: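 Cell-based rPXR luciferase reporter assay, 2,000 cells per well, rested 5hr at 37 C before compound addition in DMSO, then 24 hr at 37 C. One-Glo reagent was added and luminescence read after 30 min at room temperature.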
% is scaled to controls: 0 for no effect and ±100 for the full control effect; potency is read from the fitted curve at half-maximal effect.

Chain of Nuclear receptor subfamily 1 group I member 2 (Rattus norvegicus) (Q9R1A7 whole entry, looked up): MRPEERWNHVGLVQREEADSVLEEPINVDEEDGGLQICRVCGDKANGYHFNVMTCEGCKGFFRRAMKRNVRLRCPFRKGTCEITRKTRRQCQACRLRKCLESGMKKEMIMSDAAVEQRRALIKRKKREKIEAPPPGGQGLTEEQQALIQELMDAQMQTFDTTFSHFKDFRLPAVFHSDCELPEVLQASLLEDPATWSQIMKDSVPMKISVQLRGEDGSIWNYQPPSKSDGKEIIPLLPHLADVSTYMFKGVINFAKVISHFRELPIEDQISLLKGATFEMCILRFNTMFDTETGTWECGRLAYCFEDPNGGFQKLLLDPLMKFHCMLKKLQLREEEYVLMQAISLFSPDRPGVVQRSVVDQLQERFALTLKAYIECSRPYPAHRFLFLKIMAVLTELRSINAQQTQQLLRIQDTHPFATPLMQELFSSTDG

Structure (SMILES) | max activation | Potency
CO[C@H]1C[C@H](O[C@H]2[C@H](C)[C@@H](O[C@@H]3O[C@H](C)C[C@H](N(C)C)[C@H]3O)[C@@H](C)C[C@]3(CO3)C(=O)[C@H](C)[C@@H](O)[C@@H](C)[C@@H](C)OC(=O)[C@@H]2C)O[C@@H](C)[C@@H]1O | 3.2% (inactive) | 
NCC1CCC(C(=O)O)CC1 (stereo not drawn) | -1.27% (inactive) | 
O=C(O)c1cc(=O)c2c3nc4ccccc4oc-3cc(=O)c2[nH]1 | -7.15% (inactive) | 
CN1CCN(CCCN2c3ccccc3Sc3ccc(C(F)(F)F)cc32)CC1 | -11.2% (inactive) | 
C/C=C/C1=C(C(=O)O)N2C(=O)[C@@H](NC(=O)[C@H](N)c3ccc(O)cc3)[C@H]2SC1 | -4.1% (inactive) | 
CO[C@H](C(=O)[C@@H](O)[C@@H](C)O)C1Cc2cc3cc(O[C@H]4C[C@@H](O[C@H]5C[C@@H](O)[C@H](O)[C@@H](C)O5)[C@@H](O)[C@@H](C)O4)c(C)c(O)c3c(O)c2C(=O)[C@H]1O[C@H]1C[C@@H](O[C@H]2C[C@@H](O[C@H]3C[C@](C)(O)[C@H](O)[C@@H](C)O3)[C@H](O)[C@@H](C)O2)[C@H](O)[C@@H](C)O1 (stereo partly drawn) | -17.7% (inactive) | 
CCc1cn([C@H]2C[C@H](O)[C@@H](CO)O2)c(=O)[nH]c1=O | 1.52% (inactive) | 
O=C1c2ccccc2C(=O)C1c1ccc(F)cc1 |  | 28.2 µM (active)
NS(=O)(=O)c1cc(Cl)c(Cl)c(S(N)(=O)=O)c1 | -2.98% (inactive) | 
O=c1[nH]c(=O)n([C@H]2C[C@H](O)[C@@H](CO)O2)cc1/C=C/Br | -6.99% (inactive) | 
CNC(=O)C[C@@H](N)C(=O)N[C@@H](C(=O)N[C@@H]1C(=O)N2[C@@H]1SC(C)(C)[C@@H]2C(=O)O)c1ccc(O)cc1 | -2.18% (inactive) | 
CC1(C)S[C@@H]2[C@H](NC(=O)[C@@H](NC(=O)N3CCNC3=O)c3ccccc3)C(=O)N2[C@H]1C(=O)O | -1.76% (inactive) | 
O=C(CCCN1CCN2CCCC2C1)c1ccc(F)cc1 (stereo not drawn) | 1.23% (inactive) | 
CSCCC(N)C(=O)O (stereo not drawn) | -0.631% (inactive) | 
O=C1c2ccccc2CN2C(=O)c3ccccc3CN12 | -1.83% (inactive) | 
CC(C)[N+]1(C)[C@@H]2CC[C@H]1CC(OC(=O)C(CO)c1ccccc1)C2 (stereo partly drawn) | -2.6% (inactive) | 
C[C@H](NCCc1ccc(O)cc1)[C@H](O)c1ccc(O)cc1 | -4.49% (inactive) | 
O=P(O)(O)OP(=O)(O)OP(=O)(O)O | -6.54% (inactive) | 

Molecular target: Nuclear receptor subfamily 1 group I member 2 (Homo sapiens) (UniProt O75469)
Test: CYP3A4 induction through human pregnane X receptor (PXR) by small molecules, qHTS assay (AID 1346984); also: nearly all actives have a fitted effect of over 40% in size
Conditions: DPX-2 HepG2 PXR, CYP3A4-luciferin luminescence, 24 h; series mostly up to 46.1 µM; activation: at the top concentration
Procedure, shortened: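 Quantitative HTS in DPX-2 cells, i.e. HepG2 transfected with PXR response element and CYP3A4-promoter luciferase. Compounds in DMSO incubated 24hr at 37C; then P450-Glo CYP3A4 substrate, 3uM final, 3hr; One-Glo luminescence.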

Structure (SMILES) | activation | Potency
NC(N)=NCc1cccc(I)c1 | -9.85% (inactive) | 
CCOc1cc(CC(=O)N[C@@H](CC(C)C)c2ccccc2N2CCCCC2)ccc1C(=O)O | 29.5% [at 20.6 µM] (inactive) | 
O=C(O)COc1ccccc1/C=N/NC(=O)c1ccncc1 | -7.49% (inactive) | 
CC12CCC(C[N+](C)(CCC[N+](C)(C)C)C1)C2(C)C (stereo not drawn) | -8.59% (inactive) | 
CN(C)CCC(O)(c1ccccc1)c1ccccc1Cl (stereo not drawn) |  | 12.6 µM (active)
CCN(CC)CCOC[C@H]1O[C@@H](O)[C@H](OCCN(CC)CC)[C@@H](O)[C@@H]1O | -2.56% (inactive) | 
CC[C@@H](C)[C@@H](N)C1=N[C@H](C(=O)N[C@@H](CC(C)C)C(=O)N[C@@H](CCC(=O)O)C(=O)N[C@@H](C(=O)N[C@@H]2CCCCNC(=O)[C@@H](CC(N)=O)NC(=O)[C@@H](CC(=O)O)NC(=O)[C@@H](Cc3cnc[nH]3)NC(=O)[C@@H](Cc3ccccc3)NC(=O)[C@@H]([C@H](C)CC)NC(=O)[C@@H](CCCN)NC2=O)[C@@H](C)CC)CS1 (X1-LE[d(aIle)][dK][dOrn][dI][dF][dH][dD][dN]; lactam 4-C) | -6.99% [at 20.6 µM] (inactive) | 
N=C(N)c1ccc(/C=C/c2ccc(C(=N)N)cc2O)cc1 | -6.04% (inactive) | 
FC(F)(F)C(F)(F)C(F)(F)C(F)(F)C(F)(F)F | -8.47% (inactive) | 
CC[C@H](C)C(=O)O[C@H]1CCC=C2C=C[C@H](C)[C@H](CC[C@@H]3C[C@@H](O)CC(=O)O3)[C@H]21 | 4.72% (inactive) | 
N[C@H](CO)C(=O)O | -4.97% (inactive) | 
CCC(NC(C)C)C(O)c1ccc(O)c(O)c1 (stereo not drawn) | -1.08% (inactive) | 
Cc1cc(-c2ccc(N=Nc3ccc4c(S(=O)(=O)O)cc(S(=O)(=O)O)c(N)c4c3O)c(C)c2)ccc1N=Nc1ccc2c(S(=O)(=O)O)cc(S(=O)(=O)O)c(N)c2c1O | -15.9% (inactive) | 
CO[C@H]1C[C@H](O[C@H]2[C@H](C)[C@@H](O[C@@H]3O[C@H](C)C[C@H](N(C)C)[C@H]3O)[C@@H](C)C[C@]3(CO3)C(=O)[C@H](C)[C@@H](O)[C@@H](C)[C@@H](C)OC(=O)[C@@H]2C)O[C@@H](C)[C@@H]1O | -9.95% [at 20.6 µM] (inactive) | 
NCC1CCC(C(=O)O)CC1 (stereo not drawn) | -2.97% [at 20.6 µM] (inactive) | 
O=C(O)c1cc(=O)c2c3nc4ccccc4oc-3cc(=O)c2[nH]1 | 0.951% (inactive) | 
C/C=C/C1=C(C(=O)O)N2C(=O)[C@@H](NC(=O)[C@H](N)c3ccc(O)cc3)[C@H]2SC1 | -1.21% (inactive) | 
CO[C@H](C(=O)[C@@H](O)[C@@H](C)O)C1Cc2cc3cc(O[C@H]4C[C@@H](O[C@H]5C[C@@H](O)[C@H](O)[C@@H](C)O5)[C@@H](O)[C@@H](C)O4)c(C)c(O)c3c(O)c2C(=O)[C@H]1O[C@H]1C[C@@H](O[C@H]2C[C@@H](O[C@H]3C[C@](C)(O)[C@H](O)[C@@H](C)O3)[C@H](O)[C@@H](C)O2)[C@H](O)[C@@H](C)O1 (stereo partly drawn) | 11.9% (inactive) | 
CCc1cn([C@H]2C[C@H](O)[C@@H](CO)O2)c(=O)[nH]c1=O | -4.58% (inactive) | 
O=C1c2ccccc2C(=O)C1c1ccc(F)cc1 | 26.6% (inactive) | 
NS(=O)(=O)c1cc(Cl)c(Cl)c(S(N)(=O)=O)c1 | 10.3% [at 20.6 µM] (inactive) | 
O=c1[nH]c(=O)n([C@H]2C[C@H](O)[C@@H](CO)O2)cc1/C=C/Br | -14.7% (inactive) | 
C(=C\c1ccncc1)/c1ccccc1 | -10% (inactive) | 
CNC(=O)C[C@@H](N)C(=O)N[C@@H](C(=O)N[C@@H]1C(=O)N2[C@@H]1SC(C)(C)[C@@H]2C(=O)O)c1ccc(O)cc1 | -14.3% (inactive) | 
CC1(C)S[C@@H]2[C@H](NC(=O)[C@@H](NC(=O)N3CCNC3=O)c3ccccc3)C(=O)N2[C@H]1C(=O)O | -1.03% [at 20.6 µM] (inactive) | 
O=C(CCCN1CCN2CCCC2C1)c1ccc(F)cc1 (stereo not drawn) | 1.11% (inactive) | 
CSCCC(N)C(=O)O (stereo not drawn) | -2.26% (inactive) | 
O=C1c2ccccc2CN2C(=O)c3ccccc3CN12 | -0.33% (inactive) | 
C[C@H](NCCc1ccc(O)cc1)[C@H](O)c1ccc(O)cc1 | -0.83% (inactive) | 
O=P(O)(O)OP(=O)(O)OP(=O)(O)O | -1.15% (inactive) | 
